Compound activity deposited in PubChem by National Center for Advancing Translational Sciences (NCATS).
D2 ag-1: activates the human D2 dopamine receptor; actives 0.084% (n = 360,000); activation, % (test concentration not listed); DiscoveRx PathHunter D2 beta-arrestin, luminescence, 90 min; 100% = 57 uM dopamine signal; in the data active = activation above about 40%; inconclusive = between about 15% and that limit
Target sequence (P14416 whole entry, looked up): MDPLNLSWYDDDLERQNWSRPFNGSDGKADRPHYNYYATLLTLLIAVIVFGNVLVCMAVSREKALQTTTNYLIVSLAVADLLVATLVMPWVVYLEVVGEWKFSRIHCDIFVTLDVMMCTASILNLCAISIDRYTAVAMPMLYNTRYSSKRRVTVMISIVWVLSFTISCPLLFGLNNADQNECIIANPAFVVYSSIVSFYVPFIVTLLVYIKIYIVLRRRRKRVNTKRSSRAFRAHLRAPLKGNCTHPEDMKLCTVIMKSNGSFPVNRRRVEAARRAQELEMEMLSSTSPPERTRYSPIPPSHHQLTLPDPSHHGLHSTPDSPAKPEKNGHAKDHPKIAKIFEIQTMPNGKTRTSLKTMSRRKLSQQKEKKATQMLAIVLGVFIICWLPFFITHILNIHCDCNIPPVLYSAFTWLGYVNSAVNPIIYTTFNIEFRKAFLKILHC
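Agonist mode: compounds alone added to overnight-plated D2 PathHunter cells for 90 min at 37 C, with 57 uM final dopamine (EC100) defining full response. Beta-arrestin recruitment detected by chemiluminescent reagent, read after 1 h at ambient temperature.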
D2 PAM-1: D2 dopamine receptor (human) potentiation. HEK293 T-REx D2, calcium flux, EC20 dopamine potentiation. AID 485347. potentiation, % at 10 µM. actives 0.34% (n = 340,000);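 active = potentiation over 3 SD above the plate norm, cut at about 30% in these data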; also: 0% is about no effect
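Tetracycline-induced Hek293 Trex D2 cells, force-coupled to calcium, loaded with no-wash calcium dye. Compound added with 180 s kinetic read for agonism, then EC20 dopamine and a further 180 s read for potentiation.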
D2 antag: antagonists of human D2 dopamine receptor. P14416. HEK293 TREx D2 cells, calcium flux, dopamine EC80. inhibition, % at 10 µM. actives 2% (n = 340,000). AID 485344; in the data active = inhibition above about 30%; inactive = below that, where a call was filed; also: 0% is about no effect
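Antagonism is scored as inhibition of an EC80 dopamine-evoked calcium signal in a force-coupled, tetracycline-inducible HEK293 T-REx D2 line, with compound present 180 s before agonist.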
D2 ag-2: D2 dopamine receptor (human) agonism | actives 0.53% (n = 340,000) | HEK293 T-REx D2 cells, calcium flux agonist mode | AID 485358 | activation, % at 2 µM;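 active = activation over 3 SD above normal in the single-dose calcium agonist read, cut at about 30% in these data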; also: 0% is about no effect
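Agonism is scored from calcium flux in a force-coupled, inducible HEK293 cell line expressing D2, read kinetically for 180 s after compound addition against dopamine controls.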
D2 PAM-2: positive allosteric modulators of human D2 dopamine receptor | P14416 | DiscoveRx D2 beta-arrestin cells, luminescence, 90 min; 100% = 57 uM dopamine signal | potentiation, % (test concentration not listed) | actives 0.23% (n = 360,000); in the data active = potentiation above about 50%; inconclusive = mostly about 30% to 49%
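PathHunter beta-arrestin assay in DiscoveRx D2 cells. Compounds were added with an EC20 of dopamine (50 nM final) for 90 min at 37 deg C. Luminescence was read 1 h after detection reagent, with 57 uM dopamine as the EC100 control.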
* hit, by the source's call; ? = inconclusive; nt = no result shown. This is a sample that favours compounds with a hit; in the whole collection about 2.4% have one here.

SMILES	D2 ag-1	D2 PAM-1	D2 antag	D2 ag-2	D2 PAM-2
CC1CCCN(CCOc2ccc3ccccc3c2Br)C1 (configuration not stated)	-4	-27	71*	0	-12
Cc1nnsc1C(=O)Nc1ccc(S(=O)(=O)N2CCCCC2)cc1	4	-2	4	1	-10
COC(=O)c1ccc(CNC(=O)C(C)N=C2NS(=O)(=O)c3ccccc32)cc1 (configuration not stated)	-3	-21	44*	0	-38
O=C(Nc1ccnn1C1CCN(Cc2ccccc2)CC1)c1ccccc1Cl	-7	-24	7	-1	-25
Cc1cc(OCC(O)CN2CCc3ccccc3C2)cc(C(C)C)c1 (configuration not stated)	?	14	-5	-1	-38
C=CCNC(=O)c1ccccc1Cl	0	-2	40*	0	-6
CCOC(=O)C1CCN(S(=O)(=O)c2cc(-c3cc(C)no3)ccc2OC)CC1	nt	nt	nt	0	nt
CC(C)COc1ccccc1C(=O)NC(CO)C(=O)O (configuration not stated)	-2	7	43*	-1	-6
C[N+](C)(CCOc1ccccc1)Cc1ccccc1 (tested in a mixture with another compound)	?	-6	29	0	74*
Cc1cccc(NC(=O)C(Cc2ccccc2)NS(=O)(=O)c2ccc3c(c2)c(=O)n(C)c(=O)n3C)c1 (configuration not stated)	nt	-1	nt	-1	nt
Cc1ccc(C)c(N2CCN(CCCNC(=O)CCC(=O)N3CCOc4ccc(Cl)cc43)CC2)c1	nt	-23	56*	4	nt
O=C(Nc1ccc(S(=O)(=O)Nc2ncccn2)cc1)c1cc(=O)c2ccccc2o1	nt	19	nt	0	nt
C=CCn1c(SCC(=O)Nc2sccc2C#N)nc2sc(C)c(C)c2c1=O	1	-1	32*	1	-12
CCc1cc(C(=O)Cc2cnn(-c3ccccc3)c2)c(O)cc1O	0	4	-12	0	2
CCc1ccc(NC(=O)c2cc(-c3ccco3)on2)cc1	-1	53*	-16	0	-4
CCOc1ccc(Cc2onc3c2C(=O)CC(C)(C)C3)cc1OCC	1	38*	1	-1	3
CC(C)C[C@H]1CN=C(Nc2ccccc2)N1CCc1ccc(F)cc1	-1	-18	73*	59*	-67
COC(=O)c1[nH]c2c(c1C)C(=O)CC(c1ccc(C)cc1)C2 (configuration not stated)	1	-1	32*	0	-16
Cn1cc(CN2CCCC(C(=O)c3cc(F)ccc3F)C2)c2ccccc21 (configuration not stated)	-6	-16	-5	0	-11
c1ccc(Cn2nnnc2C(c2cccs2)N2CCSCC2)cc1 (configuration not stated)	-2	-13	33*	0	-11
O=C(NC1CC2CCCC(C1)N2Cc1ccccc1)c1cccc(F)c1 (configuration not stated)	-1	-22	84*	0	-80
O=C(O)c1ccccc1-c1nc2ccccc2[nH]1	1	1	-6	2	-2
O=C1CC(c2ccc(OCCCCCOc3ccc(C4CC(=O)NC4=O)cc3)cc2)C(=O)N1 (configuration not stated)	9	5	37*	0	8
CC(C)NCCOCCOc1ccc(Cl)cc1Br	-3	-29	67*	0	-36
Cc1nnc(N2CCN(c3cccc(C(F)(F)F)c3)CC2)c2c1nnn2Cc1ccccc1	nt	1	nt	0	nt
SMILES	D2 ag-1	D2 PAM-1	D2 antag	D2 ag-2	D2 PAM-2
CCN1CCCC1CNC(=O)c1ccccc1Cl (configuration not stated)	-1	nt	nt	nt	-13
CCCCN1CCc2c1nc1ccc(Br)cc1c2N	-1	-22	68*	-1	-22
O=C(NC1CCCC1)c1ccc2nc(-c3ccco3)c(-c3ccco3)nc2c1	7	-7	33*	-1	26
CC1CCCC(C)N1C(=O)CN1C(=O)C(C)(C)Oc2ccc(C(=O)NC3CCCCC3)cc21 (configuration not stated)	1	10	-21	0	-6
CCOc1c(Cl)cc(Cl)cc1CNCCSc1nnnn1C	nt	nt	nt	0	nt
N/C(COc1ccc(Cl)cc1Cl)=N\O	-4	32*	-7	1	-17
O=S(=O)(Nn1cnnc1)c1ccccc1Cl	-1	9	30*	1	8
O=C(CCc1ccc(O)c(O)c1)N/N=C/c1ccc2c(c1)OCO2	?	2	42*	19	-1
O=C(Cn1cc(SCc2ccccc2F)c2ccccc21)N1CCCCCC1	nt	-8	nt	0	nt
Cc1occc1C(=O)NNC(=O)c1ccccc1C(=O)O	-1	-11	31*	-1	-1
CCOC(=O)C1CCN(C(=S)NC2CCCC2)CC1	5	-14	34*	1	0
Cn1c(=O)c2sccc2n2c(CCCC(=O)Nc3ccc(F)c(F)c3)nnc12	nt	22	nt	0	nt
Cn1c(=NC(=O)COc2ccccc2)sc2cc(F)cc(F)c21	-6	2	-5	1	-7
Cc1ccc(OCC(O)CN2CCN(c3ccc(C)cc3)CC2)cc1 (configuration not stated)	-2	-24	53*	0	-2
Cc1ccc(Cl)cc1S(=O)(=O)N1CCC(C(=O)NC2CCN(Cc3ccccc3)CC2)CC1	-3	-22	31*	3	-16
O=C(NC12CC3CC(CC(C3)C1)C2)C1CCCN1C(=O)NC1CCCCC1 (configuration not stated)	-2	14	-12	1	-6
COC(=O)c1ccc(NC(=S)NCCC2=CCCCC2)cc1	-1	-16	55*	0	-19
COc1ccc(-c2csc(C)n2)cc1Br	4	-12	36*	3	-1
Cc1ccc(NC(=O)CCC(=O)N2CCSc3ccccc32)cc1	nt	-3	nt	0	nt
O=C(c1ccc(F)cc1)C1CCN(Cc2ccccc2F)CC1	-7	nt	nt	nt	-20
CCOC(=O)C1CCN(C/C=C/c2ccccc2OC)CC1	-4	-20	18	4	-10
COc1ccc(-c2ccc(SCc3cccnc3)nn2)cc1OC	1	nt	nt	nt	54*
CCn1ccnc1CN1CCCC(CO)(Cc2cccc(OC)c2)C1 (configuration not stated)	-5	-4	11	-1	-19
CCOc1ccc(OCCn2nnc3ccccc3c2=O)cc1	4	52*	7	-1	-5
Cc1cccc(C(=O)Nc2ccc(C(=O)N/N=C/c3ccc4c(c3)OCO4)cc2)c1	-1	-12	-14	-1	-5
CC(C)N(Cc1cc2ccccc2[nH]c1=O)C(=O)c1cccc([N+](=O)[O-])c1	-1	6	1	1	0
Cc1ccc(S(=O)(=O)N(C)C)cc1NC(=S)NC(=O)C12CC3CC(CC(C3)C1)C2	1	4	9	-1	10
CN(CC(=O)Nc1ccc(F)cc1)C(=O)COc1ncnc2ccccc12	-2	-6	3	0	2
